Bioassay records deposited in PubChem BioAssay by National Center for Advancing Translational Sciences (NCATS).
PINK1 expr mod: changes PINK1 expression | Potency, µM (titrated, usually from 76.6 µM), for the others: top-dose activation (PINK1 increase), actives largely listed as activators | PINK1 immunofluorescence, high-content cytometry, 24 h | 0.2% of 410,000 active; active means well fitted activation curve with a large enough effect; inconclusive means small, poorly fitted or top-dose-only effect; cell line not stated here; further: % of control where 0% means no effect; nearly all actives have a fitted effect of over 65% in size
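Fluorescence from anti-PINK1 antibody, together with nuclear and cell stains, was scanned on a laser-scanning cytometer. Before staining, stable-line cells were incubated 24 hours with compounds at 5 concentrations; primary antibody 12 h at 10 degrees C.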
KB-3-1 tox: kills parental KB-3-1 adenocarcinoma cells; 1.4% of 400,000 active; Potency, µM (series often up to 46.1 µM), usual class: cytotoxic; KB-3-1 viability, CellTiter-Glo ATP luminescence, 72 h; further: on the % scale 0 is the no-effect control and ±100 the full control effect; nearly all actives have a fitted effect of over 60% in size
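72 h, 37 °C compound treatment of KB-3-1 parental cells; CellTiter-Glo added, 10 min, luminescence read. Data corrected against DMSO-only plates and normalized before curve fitting.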
KB-V1 cytotox: kills drug-selected multidrug resistant KB-V1 cells. KB-V1 MDR cells viability, CellTiter-Glo, 72 h. Potency, µM (doses to about 46.1 µM), most hits filed as cytotoxic. 3.4% of 400,000 active. AID 1347076; further: on the % scale 0 is the no-effect control and ±100 the full control effect; nearly all actives have a fitted effect of over 60% in size
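KB-V1 cells (P-gp-expressing MDR subline of KB-3-1) in phenol-red-free DMEM with 10% FBS were exposed to library compounds over a concentration series for 72 h at 37 degrees C. Viability read by CellTiter-Glo luminescence; concentration-effect curves fitted after normalization.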
SW480 rereplic: DNA re-replication induction in SW480 cells. Potency, µM (top dose mostly 46.1 µM), without a hit: at the top dose re-replication activation, usual class: activators. SW480 DNA re-replication, Hoechst DNA content imaging, 48 h. 1.8% of 340,000 active; further: % of control where 0% means no effect; nearly all actives have a fitted effect of over 55% in size
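Quantitative HTS format with DMSO vehicle controls; 48 hr drug incubation at 37 C, then 40 min Hoechst staining and scanning imager measurement at 405 nm excitation.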
MCF10A rereplic: DNA re-replication induction in MCF 10a cells | MCF 10A DNA re-replication, Hoechst nuclear intensity, 48 h | Potency, µM (highest dose often 46.1 µM), without a hit: top-dose activity, positive = re-replication, usual class: activators | 2.9% of 350,000 active | AID 624296; further: % of control where 0% means no effect; nearly all actives have a fitted effect of over 50% in size
ALOX12 inh: inhibitors of human 12S-lipoxygenase ALOX12; P18054; purified 12hLO, xylenol orange hydroperoxide absorbance; Potency, µM (highest dose often 108 µM), for inactives: at the top dose activity change, negative = inhibition, actives largely listed as inhibitors; 1.1% of 580,000 active; AID 1671190; further: on the % scale 0 is the no-effect control and ±100 the full control effect
Target sequence (P18054 whole entry, looked up): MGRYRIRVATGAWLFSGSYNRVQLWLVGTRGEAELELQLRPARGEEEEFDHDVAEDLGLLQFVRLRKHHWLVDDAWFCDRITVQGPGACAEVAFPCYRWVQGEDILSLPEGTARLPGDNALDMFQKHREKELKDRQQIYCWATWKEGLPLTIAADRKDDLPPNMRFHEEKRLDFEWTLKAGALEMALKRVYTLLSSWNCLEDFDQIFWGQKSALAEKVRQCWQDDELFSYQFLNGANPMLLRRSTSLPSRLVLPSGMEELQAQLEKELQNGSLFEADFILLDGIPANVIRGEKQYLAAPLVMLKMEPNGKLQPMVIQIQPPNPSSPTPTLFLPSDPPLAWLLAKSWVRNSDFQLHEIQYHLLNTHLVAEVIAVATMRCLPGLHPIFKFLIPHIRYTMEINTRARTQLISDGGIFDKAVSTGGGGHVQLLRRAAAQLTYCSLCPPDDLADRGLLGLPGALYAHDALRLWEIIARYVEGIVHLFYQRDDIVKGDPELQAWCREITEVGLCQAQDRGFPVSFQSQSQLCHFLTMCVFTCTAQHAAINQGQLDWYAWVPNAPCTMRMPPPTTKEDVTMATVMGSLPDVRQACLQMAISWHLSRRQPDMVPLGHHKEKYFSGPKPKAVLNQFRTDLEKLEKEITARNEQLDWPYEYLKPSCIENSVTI
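Purified human 12hLO (150 nM final) in 25 mM Hepes, 0.01% Triton X-100, pH 7.0 was preincubated 15 min at room temperature with compound. Then 40 uM arachidonic acid was added, 30 min. Hydroperoxide was read by Fe-XO absorbance ratio 573/405 nm.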
* hit, by the source's call; i = inactive; ? = inconclusive; nt = not tested or not shown; [ ] = dose if it differs, or a comment. Only some compounds are listed: those with a hit (about 5.8% of all), similar ones and a draw of the others. Unless noted, the call rests on the fitted dose curve; in most records, active means well fitted curve in the direction sought with a large enough effect; inconclusive means small, poorly fitted or top-dose-only effect, or another doubt; inactive means no such curve, though single readings can be large; an effect the other way counts as inactive or inconclusive. Potency means the concentration at half of the fitted maximal effect.

SMILES | PINK1 expr mod | KB-3-1 tox | KB-V1 cytotox | SW480 rereplic | MCF10A rereplic | ALOX12 inh
CC(C)C(=O)Nc1c(C(=O)Nc2cccc(F)c2)oc2ccccc12 | nt | nt | nt | nt | nt | -38%
CN(C)c1nc(NCc2ccccc2)nc(N/N=C/c2ccc3c(c2)OCO3)n1 | -1% | i | ? | 26% | 23µM* | -1%
CN(C)S(=O)(=O)c1cccc(NC(=O)CCSc2ccc(Cl)cc2)c1 | 0% | ? | 12µM* | -7% | 6% | -8%
Cc1ccc2[nH]c(=O)c(CN(c3cccc(C)c3C)S(=O)(=O)c3ccccc3)cc2c1 | 5% | 6.5µM* | ? | 21% | ? | nt
COc1ccc(S(=O)(=O)Nc2cc(C)c(O)c(S(=O)(=O)c3ccccc3)c2)cc1 | 36%[38.3 µM] | i | 16µM* | 1% | -1% | ?
COc1ccc(/C=C2\Sc3ccc(C(=O)N4CCOCC4)cc3N(C)C2=O)cc1 | -1% | i | i | -8% | ? | -8%
COc1ccc(-c2sc(Nc3ccccc3)n[n+]2-c2ccc(F)cc2)c(C)c1C | ? | i | i | -16% | 0% | ?
COCCCNCC(=O)Nc1ccc(OC(F)(F)F)cc1 | 4% | i | i | ? | ? | ?
Cc1cc2c(cc(C(=O)NCCCN3CCOCC3)n2Cc2ccc(Cl)cc2)o1 | 24%[38.3 µM] | i | i | 18µM* | 23µM* | -2%
S=C(NCCc1ccc(Cl)cc1)NC1CCCCC1 | ? | i | ? | 18% | ? | 40µM*
CCOc1ccc(NC(=O)Cn2c(Nc3cc(C)cc(C)c3)nc(C)cc2=O)cc1 | nt | nt | nt | nt | nt | 35µM*
Cc1cccc(OCC2(CNCc3c(C)noc3C)C[C@@H](O)[C@@H](O)C2)n1 (some centres undefined) | nt | nt | nt | nt | nt | 32µM*
COCCCN(C(=O)c1ccco1)c1nc(-c2cc(OC)ccc2OC)cs1 | 11%[38.3 µM] | i | 1.8µM* | -2% | 24% | -6%
OC[C@@H]1[C@@H](c2ccc(Cl)cc2)C(c2ccc(F)cc2)=NN1c1ccccc1 | 3% | i | i | 4.1µM* | 1.8µM* | ?
CCOc1ccc(C(=O)/C=C/c2ccc(SC)cc2)cc1 | 2%[38.3 µM] | i | i | ? | ? | 14%
CCCCNC(=O)Cn1cnc2c(cnn2-c2ccc(C)c(C)c2)c1=O | -3%[38.3 µM] | i | i | -10% | 2% | 4%
COCCOC(=O)C1=C(C)NC(C)=C(C(=O)OCCOC)C1/C=C/c1ccccc1OC | 1% | i | i | 4% | 0% | 125%
CN1c2cc(C(=O)NCc3ccc(F)cc3Cl)ccc2C(=O)N2CCCCC21 (centres undefined) | nt | nt | nt | nt | nt | 8%
c1ccc(-c2c3ccccc3nc3[nH]c4ccccc4c23)cc1 | 16% | i | i | 12µM* | ? | nt
CCOC(=O)c1c(C)[nH]c(C(=O)OCC(=O)NCc2ccc(OC)c(OC)c2)c1C | 2% | ? | 21µM* | 19% | 23% | -16%
CCCCCCCCCC=O | nt | nt | nt | nt | nt | 17%[176 µM]
Cc1cc(C)c(S(=O)(=O)Oc2ccccc2[N+](=O)[O-])c(C)c1 | 13% | i | 15µM* | 21µM* | 6.5µM* | 9%
Cc1[nH]n(-c2ccccc2)c(=O)c1/C=N/O | nt | i | i | ? | ? | 10%
Clc1ccc(CSc2nnc(-c3ccccn3)n2Cc2ccco2)c(Cl)c1 | -2%[38.3 µM] | ? | 10µM* | 15% | ? | ?
COC(=O)c1c(NC(=O)c2ccc([N+](=O)[O-])o2)sc2c1CCN(C(C)C)C2 | 6% | 6.5µM* | 15µM* | 2.3µM* | 2.9µM* | 0%
SMILES | PINK1 expr mod | KB-3-1 tox | KB-V1 cytotox | SW480 rereplic | MCF10A rereplic | ALOX12 inh
C=CCSc1nc2sc3c(c2c(=O)n1CC)CCc1ccccc1-3 | 1%[38.3 µM] | i | i | 20% | ? | 7.1µM*
CCN(C(=O)COC(=O)Cc1n[nH]c(=O)c2ccccc12)c1ccc(F)cc1 | nt | nt | nt | nt | nt | -1%
Cc1ccc(NC(=O)CCNS(=O)(=O)c2ccccc2)cc1S(=O)(=O)N1CCOCC1 | 0% | i | i | -4% | 2% | -6%
c1ccc(OCCCCN2CCC(c3nc4ccccc4s3)CC2)cc1 | nt | nt | nt | nt | nt | 0.89µM*
O=C(O)c1c[nH]c2ncccc12 | nt | nt | nt | nt | nt | 3%
COc1cc([N+](=O)[O-])ccc1NC(=O)CC1SC(=Nc2ccc(F)cc2)N(CCC2=CCCCC2)C1=O (centres undefined) | 0% | 9.2µM* | ? | 11% | ? | -12%
Cc1ccc(-c2noc(CCC(=O)NCCCN3CCN(c4ccc(F)cc4)CC3)n2)cc1 | 8% | ? | 13µM* | ? | 7% | 0%
COc1cccc(/C=C/C(=O)c2ccc(NC3=NCCCS3)cc2)c1 | -1% | ? | ? | ? | ? | -6%
O=C(Nc1ncccc1O)c1cccc(S(=O)(=O)N2CCc3ccccc32)c1 | 1% | i | i | 0% | -2% | -13%
Cc1cc(C(C)(C)C)cc(C)c1S(=O)(=O)N1CC(=O)Nc2ccccc21 | -4% | i | i | ? | 18µM* | ?
C=CCSc1nnc(CSc2nc3sc4c(c3c(=O)[nH]2)CCCC4)n1-c1ccccc1 | 1% | i | 21µM* | ? | ? | ?
O=C(CC1C(=O)N(C2CCCC2)c2nc3ccccc3n21)Nc1ccc2c(c1)OCO2 (centres undefined) | nt | nt | nt | nt | nt | -17%
COc1ccc2nc([C@H]3CCN(CC(C)C)C3)[nH]c2c1 | nt | nt | nt | nt | nt | 36%[176 µM]
N#Cc1c(-c2ccc(Cl)cc2Cl)csc1N | nt | nt | nt | nt | nt | 20µM*
COc1ccc(CCNC(=O)C2CC(=O)N(c3ccc(C(C)(C)C)cc3)C2)cc1OC (centres undefined) | 0% | i | i | -2% | 0.58µM* | -8%
Cc1ccccc1N(C)C1CN(C(=O)c2ccccn2)C1 | nt | nt | nt | nt | nt | 3%[12.5 µM]
C/C(=N\NC(=O)c1c[nH]c2ccccc12)c1ccccn1 | -1% | ? | i | 26% | -6% | 9%
N#Cc1ccc(C(=O)NC(c2cccs2)C2CCCC2)cc1 (centres undefined) | nt | nt | nt | nt | nt | -21%
